Compound activity from PubChem BioAssay.
Compounds with a hit are over-represented: about 17% of the library has one in this group of screens.
TGFb inhibitor = qHTS for Inhibitors of TGF-b. HepG2 CAGA-GFP TGF-b/SMAD3 reporter, GFP fluorescence, 18 h; TGF-beta stimulated, 500 pg/mL final. Potency, µM (highest dose often 46.1 µM), for inactives: at the highest dose activity, negative = inhibition, actives largely listed as inhibitors. actives 1.2% (n = 410,000); further: on the % scale 0 is the no-effect control and ±100 the full control effect; nearly all actives have a fitted effect of over 65% in size
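Read-out: total well GFP (ex488/em500-530) summed from mean per-cell fluorescence. Cells: HEPG2 CAGA-GFP, 1% FBS DMEM, 18 h at 37 degrees C with 500 pg/mL final TGF-beta. Unstimulated wells served as the full-inhibition control; stimulated DMSO wells = 0%.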
TDP1 cell noCPT = qHTS for Inhibitors of human tyrosyl-DNA phosphodiesterase 1 (TDP1): qHTS in cells in absence of CPT; DT40 Tdp1-/- hTDP1 cells, no CPT, ATP luminescence, 48 h; Potency, µM (highest dose often 46.2 µM), for inactives: at the top dose activity change, negative = growth inhibition, hits mostly inhibitors; actives 15% (n = 420,000); AID 686978, 2013; further: on the % scale 0 is the no-effect control and ±100 the full control effect; nearly all actives have a fitted effect of over 55% in size
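Stably hTDP1-transfected Tdp1-null chicken DT40 cells were treated with library compounds minus camptothecin and grown for at least 48 hr at 37 °C, after which cellular ATP was quantified by luminescence.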
S2 tox = Viability Counterscreen for Primary qHTS for Inhibitors of ATXN expression. S2 cells (HEK-293 line with an ATXN2-luciferase reporter) viability, CellTiter-Fluor protease fluorescence, 24 h. Potency, µM (top dose mostly 56.7 µM), hits mostly cytotoxic. actives 0.49% (n = 400,000). AID 651635, 2014; further: nearly all actives have a fitted effect of over 40% in size
HepG2 tox = qHTS for Inhibitors of TGF-b: Cytotox Counterscreen; HepG2 CAGA-GFP viability, ATP luminescence, 18 h; Potency, µM (titrated, usually from 46.1 µM), for the others: at the highest dose activity change, negative = cytotoxicity, most hits filed as cytotoxic; actives 0.76% (n = 410,000)
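HepG2 CAGA-GFP cells (1000/well, DMEM with 1% FBS) received compound, then TGF-beta at 500 pg/mL final, and were incubated 18 hours at 37 degrees C. Viability was read by CellTiter-Glo luminescence. Media-only wells were set as complete cell-killing and DMSO as no toxicity.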
ATXN2 expr inh = Primary qHTS for Inhibitors of ATXN expression; HEK-293 ATXN2-luciferase reporter, luminescence, 24 h; Potency, µM (doses to about 57 µM), inactives show top-dose activity change, negative = inhibition, most hits filed as inhibitors; actives 0.72% (n = 360,000); AID 1745845, 2022; further: on the % scale 0 is the no-effect control and ±100 the full control effect; nearly all actives have a fitted effect of over 55% in size
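qHTS (up to 57 uM final) was run with 24 h compound exposure of reporter cells at 37 °C. Each well was multiplexed: SteadyGlo luminescence measured ATXN2-luciferase expression after a fluorogenic Gly-Phe-AFC viability readout (25 uM final).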
TDP1 cell CPT = qHTS for Inhibitors of human tyrosyl-DNA phosphodiesterase 1 (TDP1): qHTS in cells in presence of CPT | Potency, µM (top dose mostly 46.2 µM), without a hit: top-dose activity change, negative = growth inhibition, usual class: inhibitors | chicken DT40 Tdp1-/-;hTDP1 cells + 20 nM CPT, ATP luminescence, 48 h | actives 12% (n = 420,000) | AID 686979, 2013; further: on the % scale 0 is the no-effect control and ±100 the full control effect; nearly all actives have a fitted effect of over 55% in size
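Chicken DT40 Tdp1-/- cells complemented with human TDP1, 400 cells/well, exposed to compounds plus 20 nM camptothecin for at least 48 h at 37 C; viability read as ATP content by CellTiter-Glo luminescence.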
Active calls of the source: *; i = inactive; u = inconclusive; x = no result given; ! = not confirmed by another sample; [ ] = remark or other dose. The call rests on the fitted dose curve; in most records, active means well fitted curve in the direction sought with a large enough effect; inconclusive means small, poorly fitted or top-dose-only effect, or another doubt; inactive means no such curve, though single readings can be large; an effect the other way counts as inactive or inconclusive. Potency means the concentration at half of the fitted maximal effect.

SMILES	TGFb inhibitor	TDP1 cell noCPT	S2 tox	HepG2 tox	ATXN2 expr inh	TDP1 cell CPT
COc1cc(/C=N/NC(=O)CCn2c3ccccc3c3ccccc32)ccc1O	u	23µM*	i	-22%	-34%	u
CC(C)NC(=S)NC(=O)/C=C/c1ccc(F)cc1	u	15µM*	i	7%	16%	21µM*
OC[C@H]1O[C@@H](n2cnc3c(=S)nc[nH]c32)[C@H](O)[C@@H]1O	x	11µM*	u	x	-14%	12µM*
Cc1nc2ccc(Cl)cc2c(-c2ccccc2)c1C(=O)N(C)C	-5%	13%	i	-2%	3%	-19%
Cc1cccc(C)c1NC(=O)c1nc(S(=O)(=O)Cc2ccccc2F)ncc1Cl	u	5µM*	x	-100%	x	1.3µM*
COc1ccc(CNC(=O)CSc2ncc3c(n2)-c2ccc(Cl)cc2N(Cc2ccccc2)S3(=O)=O)cc1	-6%	u	i	-6%	-3%	u
CCN1CCN(C(=O)c2ccc3c(c2)N(Cc2cc(C)ccc2C)C(=O)c2ccccc2S3(=O)=O)CC1	x	-27%	x	-33%	x	-3%
CN1CCN(c2ncc3nc(-c4cccs4)c(=O)n(C[C@H]4CCCO4)c3n2)CC1	x	5.2µM*	x	x	x	12µM*
C[C@H]1CN([C@@H](C)CO)C(=O)c2cccc(NC(=O)c3cnccn3)c2O[C@@H]1CN(C)C(=O)Nc1ccc2c(c1)OCO2	-8%	-18%	i	-15%	2%	-15%
O=C(CNc1ccc(Br)cc1)NC(=O)NC1CCCCC1	-9%	u	i	3%	1%	u
Cc1cc(NCc2ccccn2)n2nc(C)c(-c3ccccc3)c2n1	11µM*	0.046µM*	u	-35%	u	0.052µM*
Cc1ccccc1-c1noc(N)c1C#N	-13%	u	i	3%	34%	26µM*
CC(=O)N1c2ccc(S(=O)(=O)NCc3ccco3)cc2CC1C (centres undefined)	4%	-27%	i	-1%	x	-8%
CCCCNC(=O)NC(C(=O)OC)C12CC3CC(CC(C3)C1)C2 (centres undefined)	2%	-9%	i	3%	-3%	-4%
COc1cc(OC)c2c(C)cc(=O)oc2c1C(CCN1CCOCC1)c1ccc2c(c1)OCO2 (centres undefined)	u	21µM*	x	-25%	-9%	18µM*
COc1ccccc1NC(=O)c1cc2c(CO)cnc(C)c2oc1=Nc1cc(OC)c(OC)c(OC)c1	0%	-11%	i	-13%	7%	1%
COc1cc(CNCCc2ccccc2)cc(Cl)c1OCc1ccccc1	u	u	u	-149%	u	u
Cn1cc(S(=O)(=O)N2CCOCC2)cc1C(=O)Nc1ccc(Cl)c(C(F)(F)F)c1	u	23µM*	x	-34%	x	u
CC1(C)S[C@@H]2[C@H](NC(=O)C(c3ccccc3)S(=O)(=O)O)C(=O)N2[C@H]1C(=O)O (some centres undefined)	x	1%	i	x	-4%	-5%
COc1ccc2cc(CNC3CCS(=O)(=O)C3)c(-c3ccc(OC)c(OC)c3)nc2c1 (centres undefined)	x	-4%	u	x	x	4%[9.04 µM]
Cc1ncc(CN2CCC(C(=O)Nc3ccc(-n4cccn4)cc3)CC2)s1	-6%	-5%	i	-2%	7%	-27%
O=C(Nc1nnc(C2CC2)s1)C1Cc2ccccc2CN1S(=O)(=O)c1cccs1 (centres undefined)	u	16µM*	i	-26%	30%	21µM*
Cc1ccc(S(=O)(=O)N(C)C)cc1NC(=O)C(C)OC(=O)/C=C/c1cccs1 (centres undefined)	4%	-20%	i	20%	0%	-30%
C[N+](C)(C)CCN(Cc1ccc(Cl)cc1)c1ccccn1	3%	16µM*	i	-1%	-3%	18µM*
CCSC1=C(C#N)C2(CCCC2)C(C#N)=C(N)N1	43%	16µM*	i	-16%	11%	7.3µM*
SMILES	TGFb inhibitor	TDP1 cell noCPT	S2 tox	HepG2 tox	ATXN2 expr inh	TDP1 cell CPT
CCN(C(=O)c1cnc(OC)cc1C(F)(F)F)c1ccc(Cl)cc1Cl	-4%	u	i	6%	-14%	-16%
COc1ccccc1NC(=O)N1CCCC1C(=O)NCc1ccc(F)cc1 (centres undefined)	-5%	4%	i	13%	-3%	-1%
Cc1c(NC(=O)C(C)OC(=O)c2ccc(Cl)nc2)c(=O)n(-c2ccccc2)n1C (centres undefined)	12%	-8%	u	0%	-4%	2%
CCOc1ccc(OCC)c(NC(=O)C2CCCN(S(=O)(=O)c3cccs3)C2)c1 (centres undefined)	6%	16µM*	u	1%	-39%	u
CCOC(=O)c1cccc(NC(=O)c2cc3c(=O)n(C)c4ccccc4c3n2C)c1	3%	21µM*	i	2%	-5%	u
Cc1ccc2c(C(=O)CNc3nccs3)c(C)[nH]c2c1	-6%	u	x	-22%	x	-26%
CN(C)S(=O)(=O)c1cccc(NC(=O)COC(=O)/C=C/c2ccc([N+](=O)[O-])cc2)c1	0%	u	i	-24%	-6%	u
CCOc1ccccc1-c1cc(C(=O)N/N=C/c2ccc3c(c2)OCO3)c2ccccc2n1	-3%	9.2µM*	i	4%	45%	12µM*
c1ccc2c(NCCc3c[nH]c4ccccc34)c3ccccc3nc2c1	u	2.9µM*	u	-99%	x	2.6µM*
Cc1cc(C)cc(-n2c(SCC(N)=O)nc3c(oc4ccccc43)c2=O)c1	-23%	15µM*	x	-17%	-31%	u
CC[C@]12c3[nH]c4cc(-c5ccco5)ccc4c3CCN1C(=O)[C@@H](CC(=O)NC(C)(C)C)C[C@@H]2C(=O)N1CCN(C(=O)C2CC2)CC1	u	21µM*	i	6%	-1%	15µM*
CSc1ccc(C2NC(=O)c3ccccc3N2)cc1 (centres undefined)	-9%	16µM*	i	2%	30%	10µM*
COc1ccc(NC(=S)N/N=C/c2cccn2Cc2ccc(F)cc2Cl)cc1	12%	10µM*	i	-25%	-14%	23µM*
O=C(CSc1nnc(SCc2ccc(Cl)cc2)s1)N/N=C/c1c(Cl)cccc1Cl	-14%	26µM*	i	-38%	-6%	u
O=S(=O)(Nc1ccc(N2CCCCC2)cc1)c1ccc(F)c(F)c1	-8%	15µM*	i	-45%	2%	u
